From PubChem BioAssay
The list is not random: actives were taken first. Their share in the collection is about 0.74%.
cardiac RTF act: cardiac RTF calcium sensitization; activation, % at 7.2 µM; P19429+P45379; IANBD-labeled TnC RTF fluorescence at EC20 calcium; 0% EC20 calcium, 100% full calcium; actives 0.24% (n = 340,000);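 active = activation above the mean over all tested compounds plus 3 SD, cut at about 30% in these data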;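 note: rise in fluorescence read as greater calcium sensitivity of cardiac thin filaments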
Keap1 Nrf2 FP: disrupts human Keap1 binding to Nrf2 peptide; Q14145; Keap1 Kelch-Nrf2 peptide fluorescence polarization, 1536-well; actives 0.15% (n = 340,000); inhibition, % at 9.4 µM; AID 504523; in the data active = inhibition above about 12%; inconclusive = no clear call, values can overlap the other calls; inactive = below about 7.3%;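 note: human Keap1 Kelch domain with fluorescein labeled Nrf2 9mer peptide probe; higher means more block of Keap1 binding to Nrf2 peptide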
Target sequence (Q14145 whole entry, looked up, the tested form may be a part): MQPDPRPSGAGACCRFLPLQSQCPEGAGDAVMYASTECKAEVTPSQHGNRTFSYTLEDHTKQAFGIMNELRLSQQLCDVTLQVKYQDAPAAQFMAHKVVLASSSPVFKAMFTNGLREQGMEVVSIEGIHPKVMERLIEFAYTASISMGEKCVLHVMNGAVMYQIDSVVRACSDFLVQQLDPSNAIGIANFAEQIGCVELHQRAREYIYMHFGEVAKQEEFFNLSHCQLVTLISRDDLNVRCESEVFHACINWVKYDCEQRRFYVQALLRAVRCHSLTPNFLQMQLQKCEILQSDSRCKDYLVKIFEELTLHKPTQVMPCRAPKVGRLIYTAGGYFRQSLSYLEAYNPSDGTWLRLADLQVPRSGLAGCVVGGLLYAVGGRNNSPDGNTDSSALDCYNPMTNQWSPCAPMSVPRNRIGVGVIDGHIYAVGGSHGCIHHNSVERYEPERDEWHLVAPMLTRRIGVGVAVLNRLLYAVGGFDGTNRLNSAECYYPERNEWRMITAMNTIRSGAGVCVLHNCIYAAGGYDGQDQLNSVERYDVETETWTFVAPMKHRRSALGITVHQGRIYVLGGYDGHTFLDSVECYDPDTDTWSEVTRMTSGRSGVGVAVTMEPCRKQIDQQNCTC
E coli Lon inh: E. coli protease La inhibition. P0A9M0. purified E. coli Lon protease, fluorescence polarization. inhibition, % at 7.94 µM. actives 0.42% (n = 360,000). AID 602123; in the data active = inhibition above about 13%, passing the limit was not always enough
Cardiac RTF inh: cardiac RTF calcium desensitization; IANBD-labeled cardiac RTF, Ca2+ fluorescence; AID 493244; actives 0.12% (n = 340,000); inhibition, % at 7.15 µM;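 active = inhibition above the mean inhibition of all tested compounds plus 3 SD, cut at about 17% in these data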;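 note: assay run at fixed EC70 calcium of 1.6 mM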
C-LANA FP: KSHV C-LANA DNA binding inhibition. AID 504423. MBP-C-LANA/FAM-LBS DNA binding, fluorescence polarization. actives 0.078% (n = 340,000). inhibition, % at 9 µM;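 active = highest replicate inhibition at or above 60% at 9 µM, even if other replicates fall short; inactive = all replicates below 60% inhibition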
eLon confirm: E. coli Lon inhibition confirmation; shares compounds with E coli Lon inh; purified E. coli Lon, fluorescence polarization; inhibition, % at 7.94 µM; actives 31% (n = 1,400); in the data active = inhibition above about 16%
Numbers stand for hits; – = inactive; ? = inconclusive; · = no result shown; + = active, no number.

SMILES	cardiac RTF act	Keap1 Nrf2 FP	E coli Lon inh	Cardiac RTF inh	C-LANA FP	eLon confirm
CC(=O)Nc1ccc(Nc2c3c4c(cccc4n(C)c2=O)C(=O)c2ccccc2-3)cc1	177.9	–	148.2	–	–	178.2
O=[N+]([O-])c1cnc(N2CCCCC2)c([N+](=O)[O-])c1	–	–	55	–	–	–
O=C(c1[nH]ncc1-c1ccccc1)C1CO1 (configuration not stated)	–	–	50	–	–	21
COc1ccc(N2C(=O)c3cccc4c(N(C)CCO)ccc(c34)C2=O)cc1	48	–	67	–	–	22
Cc1cc(C)c2cc(C#N)c(NCCCNC(=O)c3cccnc3)nc2c1	·	·	–	·	·	·
COC(=O)[C@@]1(C(C)C)N=C(c2cc(OC)c(OC)c(OC)c2)[C@]2(O1)C(=O)Nc1ccccc12	·	·	–	·	·	·
C1CCN(CC2CCCCN2)CC1 (configuration not stated)	–	–	–	–	–	·
CCN1CCCC1CNC1=NCCCCC1 (configuration not stated)	–	–	–	–	–	·
Fc1ccccc1CNc1nc(NCC2CC2)nc2ccsc12	·	·	12	·	·	–
OC(c1cc(F)cc(Cl)c1)c1ncc(-c2ccccc2C(F)(F)F)[nH]1 (configuration not stated)	·	·	–	·	·	·
O=C(NCCc1ccccc1)C1CCN(S(=O)(=O)N2CCCCCC2)CC1	–	–	35	–	–	19
CCOC(=O)N(C)OC(=O)Nc1ccc(Cl)c(Cl)c1	–	–	19	–	–	25
C=Cn1cc(CNC[C@H]2O[C@@H](n3ccc(N)nc3=O)[C@H](O)[C@@H]2O)c(C)n1	·	·	–	·	·	·
O=Cc1ccc2ccc3cccnc3c2n1	–	–	–	–	–	·
O=C(Oc1ccc2c(c1)O/C(=C\c1ccncc1)C2=O)c1ccccc1	–	–	24.4	–	–	31.6
Cc1onc(-c2c(Cl)cccc2Cl)c1C(=O)N=C(N)N1CCOCC1	–	–	–	–	–	·
Cc1ccc(N2C(=O)[C@@H]3[C@H](C2=O)C2c4ccccc4C=CN2[C@@H]3C(=O)c2ccco2)cc1 (some centres not stated)	–	–	–	–	–	·
O=C(CSc1nc2ccccc2o1)c1ccccc1	–	–	53	–	–	24
CCN(CC)c1ccc(C(=O)NNC(=O)C2CSC3(C)CCC(=O)N23)cc1 (configuration not stated)	–	–	–	–	–	·
COc1ccc2nc(N3CCC(C)CC3)c(C#N)cc2c1	–	–	15	–	–	23
O=c1[nH]nc(-c2ccc(F)cc2)cc1Cc1ccccc1	–	–	31.5	–	–	–
O=c1nc2ccccc2c(NS(=O)(=O)c2ccccc2)n1-c1ccccc1	–	–	61	–	–	–
Clc1ccccc1C1=CC(c2ccco2)n2ncnc2N1 (configuration not stated)	–	–	31	–	–	–
CC(C)(C)c1ccc(C(=O)N2[C@H](COCc3ccccc3)C=CS2(=O)=O)cc1	·	·	–	·	·	·
CCOC(=O)[C@@H](NC(=O)/C=C/[C@H]1O[C@@H](n2cc(C)c(=O)[nH]c2=O)C[C@@H]1O)C(C)C	·	·	–	·	·	·
SMILES	cardiac RTF act	Keap1 Nrf2 FP	E coli Lon inh	Cardiac RTF inh	C-LANA FP	eLon confirm
CC1CCC/C(=C\Nc2ccc(O)cc2)C1=O (configuration not stated)	–	–	–	–	–	·
O=C(CCNC(=O)C1CCN(S(=O)(=O)c2ccc(F)cc2)CC1)NCc1ccccc1Cl	–	–	17	–	–	–
CCCCN(C)CCC(=O)Nc1ccc(C)cc1	–	–	–	–	–	·
Cc1nc(CCNC(=O)CC2C(=O)NCCN2CC(C)(C)C)nc2c1CCC2 (configuration not stated)	–	–	22	–	–	–
COc1cccc(/C=C/C(=O)c2ccc3c(c2)OCCO3)c1OC	–	–	20	–	–	–
Cn1c(=O)[nH]c(=O)c2c1nc(NCc1ccccc1)n2Cc1ccc(F)cc1	–	–	–	–	–	·
CC1=NN(C(=S)Nc2ccccc2)C(c2ccccc2)C1 (configuration not stated)	–	–	83.6	–	–	–
Nc1nnc2cc(F)ccc2n1	·	·	–	·	·	·
CCN1C(=O)[C@H]2[C@@H](c3ccc(C(F)(F)F)cc3)N[C@]3(CCCN(Cc4ccccc4)C3=O)[C@H]2C1=O	·	·	–	·	·	·
CCN(C(=O)COC(=O)C(c1ccccc1)c1ccccc1)c1c(N)n(Cc2ccccc2)c(=O)[nH]c1=O	–	–	25	–	–	–
OCc1ccccc1-c1nc(NCc2ccccc2)nc2ccsc12	·	·	–	·	·	·
CN1C(=O)N(CC(=O)Nc2nccs2)C(=O)C12CCCCC2	–	–	–	–	–	·
CCn1nnc(C(=O)O)c1C(=O)O	–	–	15.9	–	–	–
CCNS(=O)(=O)c1ccc2c(c1)n(C)c(=O)n2C	–	–	–	–	–	·
COc1cc([C@@H]2[C@H]3CN(C)CC=C3C(C#N)=C(N)C2(C#N)C#N)cc2c1OCO2	–	–	–	–	–	·
CCOC(=O)C1C(=O)NC(SC)=C(C#N)C1c1ccccc1F (configuration not stated)	–	–	–	–	–	·
O=C(CCC1CCCC1)N1CCN(S(=O)(=O)c2ccc(Br)cc2)CC1	–	–	19	–	–	–
Cc1cc(NC(=O)C(C)SCC(=O)N(C)CC(=O)Nc2ccc(Br)cc2C)no1 (configuration not stated)	–	–	–	–	–	·
C=CC[C@H](CC(=O)N(CCO)Cc1ccccc1)C(=O)N[C@H](COC(=O)[C@@H](CC=C)CC(=O)OC(C)(C)C)c1ccccc1	–	–	20	–	–	–
COc1ccc(OC)c(CN2CCN(C(=O)c3cccc(S(=O)(=O)N(C)c4ccccc4)c3)CC2)c1	·	·	–	·	·	·
O=C(Cc1c(Cl)cccc1Cl)Nc1ccc(S(=O)(=O)Nc2ncccn2)cc1	–	–	18.7	–	–	–
Cc1ccc(O)c(C(=O)c2cc(C#N)c(=O)n(-c3c(C)n(C)n(-c4ccccc4)c3=O)c2)c1	–	–	–	–	–	·
NNC(=O)CSc1ncc(-c2ccccc2)[nH]1	–	–	15	–	–	–
Cc1ccc(N(CC(=O)NC2CCCC2)C(=O)CNC(=O)c2cccs2)cc1C	–	–	19	–	–	–
CN(C)c1cc2c3ccccc3n(C)c2cc1N	–	–	41	–	–	52
SMILES	cardiac RTF act	Keap1 Nrf2 FP	E coli Lon inh	Cardiac RTF inh	C-LANA FP	eLon confirm
CC(C)n1c2ccccc2c2cc([N+](=O)[O-])ccc21	–	–	56	–	–	–
CC1C(=O)C(C)C(c2ccco2)NC1c1ccco1 (configuration not stated)	–	–	24	–	–	–
O=C(NCc1ccccc1)OC1CC2CC1[C@H]1CCCCN1C2=O (some centres not stated)	·	·	–	·	·	·
CCN(CC)C(=O)CSc1nnc(COc2ccc(OC)cc2)n1N	–	–	–	–	–	·
CCOC(=O)c1ccc(NC(=O)c2nc[nH]c2C(=O)N[C@H](C)CO)cc1	·	·	–	·	·	·
O=C(Nc1ccc2ccccc2c1)OC1CCS(=O)(=O)C1 (configuration not stated)	·	·	–	·	·	·
O=C(O)CC(NNC(=O)c1ccccc1)C(=O)Nc1cccc([N+](=O)[O-])c1 (configuration not stated)	–	–	16	–	–	–
CN1CCN(c2ccccc2NC(=O)c2ccc3c(c2)OCCO3)CC1	–	–	16	–	–	–
